In assay [1] the target is Protein phosphatase 1D (Homo sapiens) (UniProt O15297). As to the kind of experiment: RapidFire Mass Spectrometry qHTS Assay for Modulators of WT P53-Induced Phosphatase 1 (WIP1) (AID 1347424).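 Note: amount of dephosphorylated VEPPL-S-QETFS peptide product formed by WIP1; series mostly up to about 63 µM; plate controls were DMSO wells for no effect and GSK830371 inhibitor control at 10 µM for full effect.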 Summed up: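 10 nM WIP1 preincubated with compounds 1 hr at room temperature in pH 7.5 Tris buffer with 30 mM MgCl2, 1 mM TCEP; 2 uM VEPPL-pS-QETFS phosphopeptide for 5 min, formic acid quench; dephosphorylated product quantified by RapidFire MS against labelled standard.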
Chain of Protein phosphatase 1D (Homo sapiens) (O15297 whole entry, looked up): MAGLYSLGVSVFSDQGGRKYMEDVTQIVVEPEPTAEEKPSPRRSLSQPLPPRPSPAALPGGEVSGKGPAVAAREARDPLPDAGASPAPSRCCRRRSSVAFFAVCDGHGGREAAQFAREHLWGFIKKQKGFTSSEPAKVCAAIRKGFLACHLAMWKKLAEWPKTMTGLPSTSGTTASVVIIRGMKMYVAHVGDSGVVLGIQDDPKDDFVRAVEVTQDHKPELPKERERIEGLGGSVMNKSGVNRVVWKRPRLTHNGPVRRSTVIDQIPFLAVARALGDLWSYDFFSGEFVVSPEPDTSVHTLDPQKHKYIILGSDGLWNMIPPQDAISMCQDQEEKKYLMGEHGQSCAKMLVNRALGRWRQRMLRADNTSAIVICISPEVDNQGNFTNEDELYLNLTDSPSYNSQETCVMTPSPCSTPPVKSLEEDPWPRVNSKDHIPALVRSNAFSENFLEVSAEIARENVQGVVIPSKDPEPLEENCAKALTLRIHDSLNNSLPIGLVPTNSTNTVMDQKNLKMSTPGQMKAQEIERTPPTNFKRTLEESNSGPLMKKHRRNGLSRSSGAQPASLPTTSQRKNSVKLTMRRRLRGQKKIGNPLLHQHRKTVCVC

For assay [2] the target is unchanged. As to the kind of experiment: Rhodamine-PBP qHTS Assay for Modulators of WT P53-Induced Phosphatase 1 (WIP1) (AID 1347425). Note: % of control where 0% means no effect. Summed up: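 5 nM WIP1 + 10 uM Rh-PBP, 50 mM Tris pH 7.5, 30 mM MgCl2, 1 mM TCEP, 0.1 mM EGTA, BSA; cpds pinned, 1 hr RT; + 10 uM phosphopeptide; fluorescence 1-min reads x 11 min; delta = f1 - f0.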
On the technique in general: qHTS replaces the single test concentration by a dilution series.

Assay [3] can be described thus: Primary qHTS for inhibitors of La Crosse Virus (LACV) - induced cell death in SH-SY5Y cells (AID 1508616).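 For activity change: top concentration of the series differs between compounds; 0% = infected DMSO wells and 100% = uninfected DMSO wells; higher means more rescue of cells from virus-induced death.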 Note: potency is the fitted concentration of half-maximal effect. An outline of the steps: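 SH-SY5Y cells (6000/well) plated 24 h, then given compounds by pin transfer and LACV at 0.01 MOI for 6 days at 37C. Viability measured by ATPLite luminescence, normalized to infected DMSO and uninfected DMSO.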
The nature of assay [4]: Primary qHTS for small molecule stabilizers of the endoplasmic reticulum resident proteome: Secreted ER Calcium Modulated Protein (SERCaMP) assay (AID 1508630). Note: % is set by controls: 0 for no effect and ±100 for the full control effect. Summed up:
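GLuc-SERCaMP-expressing SH-SY5Y cells, pretreated 16 h with compound, are challenged with thapsigargin to empty ER calcium stores; after 4 h, coelenterazine is added directly to the medium and luminescence is imaged.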

Assay [5] can be described thus: A High-Content qHTS Against Drug Library for the Identification of Small Molecules that Inhibit DYT1 Early Onset Primary Dystonia-Associated Cell Pathology (AID 1645839; calls by dose curve; note: series mostly up to about 46 µM). Summed up: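 Flp-In T-REx 293 cells with tetracycline-inducible EGFP-delE hTOR1A (WT EGFP-hTOR1A as reference), 800 cells/well; compound added with tetracycline, 48 h at 37 C. Fixed, permeabilized cells imaged; %pathology (punctate TorsinA) primary, cell count counterscreen.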

Assay [6] concerns the target Cytochrome P450 2D6 (Homo sapiens) (UniProt P10635). In words: Cytochrome P450 family 2 subfamily D member 6 (CYP2D6) small molecule antagonists: luciferase biochemical (cell-free) qHTS assay (AID 1645840; active = well fitted curve in the direction sought with a large enough effect in the repeat runs; an effect the other way counts as inactive or inconclusive; note: nearly all actives have a fitted effect of over 55% in size; note: potency is the fitted concentration of half-maximal effect). An outline of the steps:
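P450-Glo luminescent screen: recombinant CYP2D6 enzyme–proluciferin substrate mix preincubated with compound 10 min at room temperature, then NADPH regeneration added for 1 h at room temperature. Detection reagent added for 20 min; luciferin light read as relative luminescence units.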

Assay [7] has as its target Cytochrome P450 3A4 (Homo sapiens) (UniProt P08684). As to the kind of experiment: Cytochrome P450 family 3 subfamily A member 4 (CYP3A4) small molecule antagonists: luciferase qHTS assay (AID 1645841; active = well fitted curve in the direction sought with a large enough effect in the repeat runs; an effect the other way counts as inactive or inconclusive; note: nearly all actives have a fitted effect of over 45% in size). Summed up:
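P450-Glo CYP3A4 enzyme with proluciferin substrate preincubated 10 min with compound at room temperature, then NADPH regeneration 1 h. Luciferin detection reagent added for 20 min; luminescence recorded. Ketoconazole positive control.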

For assay [8], the target named is Cytochrome P450 2C9 (Homo sapiens) (UniProt P11712). In words: Cytochrome P450 family 2 subfamily C member 9 (CYP2C9) small molecule antagonists: luciferase biochemical (cell-free) qHTS assay (AID 1645842; active = well fitted curve in the direction sought with a large enough effect in the repeat runs; an effect the other way counts as inactive or inconclusive; note: nearly all actives have a fitted effect of over 55% in size; note: potency is the fitted concentration of half-maximal effect). Summed up: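 Luminescence, after 20 min with luciferin detection reagent, reflected CYP2C9 turnover during a 1 h NADPH-driven reaction at 37C. Enzyme-substrate mix contained 0.4% bovine serum albumin and was preincubated with compound 10 min at room temperature.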
Chain of Cytochrome P450 2C9 (Homo sapiens) (P11712 whole entry, looked up): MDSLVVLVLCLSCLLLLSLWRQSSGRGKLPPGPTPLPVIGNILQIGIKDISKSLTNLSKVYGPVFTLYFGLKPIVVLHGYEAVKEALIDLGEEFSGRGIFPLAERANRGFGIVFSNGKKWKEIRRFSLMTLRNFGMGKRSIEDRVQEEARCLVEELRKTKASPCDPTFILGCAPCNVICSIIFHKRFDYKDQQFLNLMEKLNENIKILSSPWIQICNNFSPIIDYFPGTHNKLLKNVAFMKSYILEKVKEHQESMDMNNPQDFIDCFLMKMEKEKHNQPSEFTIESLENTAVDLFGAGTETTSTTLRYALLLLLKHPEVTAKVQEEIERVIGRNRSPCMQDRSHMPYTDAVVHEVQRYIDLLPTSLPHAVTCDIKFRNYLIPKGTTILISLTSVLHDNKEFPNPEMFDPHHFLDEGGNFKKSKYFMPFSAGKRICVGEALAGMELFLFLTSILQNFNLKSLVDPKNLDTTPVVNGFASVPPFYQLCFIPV

The nature of assay [9]: qHTS to identify inhibitors of the type 1 interferon - major histocompatibility complex class I in skeletal muscle: primary screen against the NCATS Mechanism Interrogation Plate v5.0 (MIPE) Libary (AID 1347411).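 Note: plate controls were vehicle for no effect and reference inhibitor for full effect; nearly all actives have a fitted effect of over 65% in size.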 Summed up:
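Immortalized human myoblasts (C25cl48) with HiBit knocked into endogenous HLA-B*08:01 were stimulated with 4 ng/ml IFN-beta and given compounds in 11-point 1:3 titration from 46 uM. After 24 h at 37 C, lytic HiBiT luminescence was read.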

The target in assay [10] is Calcium and integrin-binding protein 1 (Homo sapiens) (UniProt Q99828). As to the kind of experiment: Primary qHTS for Identification of Calcium Integrin Binding Protein 1 (CIB1) Competitor (AID 1508620).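 Note: GST tagged CIB1 binding a fluorescein labelled alphaIIb integrin peptide tracer; top concentration of the series differs between compounds; % is set by controls: 0 for no effect and ±100 for the full control effect.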 Summed up:
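Fluorescence polarization competition: GST-tagged CIB1 (1 uM final) preincubated with compound 15 min at room temperature, then FITC-labelled alphaIIb peptide (100 nM final) added. After 15 min at room temperature, polarization read at Ex 480/Em 540.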

Assay [11] in a line: Primary qHTS for inhibitors of nuclear receptor binding SET domain protein 2 (NSD2) in an isogenic RCH-ACV NSD2 p.E1099K mutant (9B) (AID 1645876). Note: nearly all actives have a fitted effect of over 70% in size. Note: potency is the fitted concentration of half-maximal effect.
Assay [12] deals with N-terminal Xaa-Pro-Lys N-methyltransferase 1 (Homo sapiens) (UniProt Q9BV86). As to the kind of experiment: Confirmatory qHTS for Inhibitors of N-terminal methyltransferase 1 (NTMT1): MTaseGlo Assay (AID 1645874). Note: potency is the fitted concentration of half-maximal effect; nearly all actives have a fitted effect of over 65% in size. Summed up: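 Preincubation of NTMT1 (125 nM) plus SAM (100 uM) with test compounds lasted 15 min; methylation of 1 uM SPKRIA then proceeded 30 min in the dark at room temperature. Luciferase signal reported SAH produced.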
Chain of N-terminal Xaa-Pro-Lys N-methyltransferase 1 (Homo sapiens) (Q9BV86 whole entry, looked up): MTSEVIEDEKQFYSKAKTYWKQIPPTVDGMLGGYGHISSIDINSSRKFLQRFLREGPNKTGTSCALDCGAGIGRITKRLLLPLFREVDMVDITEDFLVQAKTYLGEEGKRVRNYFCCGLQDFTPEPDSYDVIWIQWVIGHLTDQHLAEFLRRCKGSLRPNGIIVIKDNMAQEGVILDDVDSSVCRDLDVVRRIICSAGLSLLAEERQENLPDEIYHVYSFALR

A short description of assay [13]: Counterscreen qHTS for small molecule stabilizers of the endoplasmic reticulum resident proteome: GLuc-NoTag assay (AID 1508627). Note: potency is the fitted concentration of half-maximal effect. Summed up:
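SH-SY5Y cells stably expressing constitutively secreted GLuc without SERCaMP tag, exposed to compound for 19 hr, then to 100 nM thapsigargin for 4 hr at 37C. Medium luciferase was read by coelenterazine luminescence without lysis.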
For orientation: Counterscreens check selectivity or assay interference.

A short description of assay [14]: Cell Viability qHTS for small molecule stabilizers of the endoplasmic reticulum resident proteome (AID 1508629).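 Note: potency is the fitted concentration of half-maximal effect; compound exposure about 46 h in total before the viability read.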 The note with it: cell viability counter-screen, 100 nM thapsigargin for final 4 h.
The target in assay [15] is Calcium and integrin-binding protein 1 (Homo sapiens) (UniProt Q99828). In words: Validation qHTS for Identification of Calcium Integrin Binding protein 1 (CIB1) Competitor (AID 1508618). Note: % is set by controls: 0 for no effect and ±100 for the full control effect. Summed up: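 Displacement of FITC-alphaIIb peptide (100 nM) from CIB1-GST (1 uM) is monitored by polarization in quantitative HTS format; buffer carries 5 mM CaCl2 and 125 mM NaCl at pH 7.4, incubations are at room temperature.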
Chain of Calcium and integrin-binding protein 1 (Homo sapiens) (Q99828 whole entry, looked up): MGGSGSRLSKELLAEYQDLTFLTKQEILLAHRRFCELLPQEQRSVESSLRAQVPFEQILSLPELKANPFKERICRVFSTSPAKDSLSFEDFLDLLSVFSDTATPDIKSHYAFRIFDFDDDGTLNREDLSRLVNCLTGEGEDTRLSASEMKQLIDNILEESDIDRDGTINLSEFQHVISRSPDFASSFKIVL

The target of assay [16] is Papain (Carica papaya) (UniProt P00784). In words: Primary qHTS assay for inhibitors of the protease papain (AID 1645873).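 Note: papain turnover of Z-FR-AMC read as the AMC fluorescence gain over 10 min; series mostly up to about 50 µM; % is set by controls: 0 for no effect and ±100 for the full control effect.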
Chain of Papain (Carica papaya) (P00784 whole entry, looked up): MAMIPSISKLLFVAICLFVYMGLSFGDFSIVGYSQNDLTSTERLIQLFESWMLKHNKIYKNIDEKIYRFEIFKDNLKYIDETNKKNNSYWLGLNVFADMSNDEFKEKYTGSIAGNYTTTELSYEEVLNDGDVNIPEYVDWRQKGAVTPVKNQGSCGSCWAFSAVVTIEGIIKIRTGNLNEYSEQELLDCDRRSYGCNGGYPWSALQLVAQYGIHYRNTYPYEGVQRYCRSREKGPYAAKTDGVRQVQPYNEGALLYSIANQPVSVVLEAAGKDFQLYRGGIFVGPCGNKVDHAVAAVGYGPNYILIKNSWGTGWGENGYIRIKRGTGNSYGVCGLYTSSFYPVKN

Structures are written as SMILES. “And” between values parts separate entries of the source, which are not always exact repeats. Equal entries are not always repeated. Inconclusive results are not listed. Unmarked numbers belong to inactive results. The source made the active and inactive calls. Unless noted, calls come from the whole dose curve; as a rule, active = well fitted curve in the direction sought with a large enough effect; inconclusive = small, poorly fitted or top-dose-only effect, or another doubt; inactive = no such curve, though single readings can be large; an effect the other way counts as inactive or inconclusive.

Here are results for 16 compounds from PubChem BioAssay (NCATS).

Chain of Cytochrome P450 2D6 (Homo sapiens) (P10635 whole entry, looked up): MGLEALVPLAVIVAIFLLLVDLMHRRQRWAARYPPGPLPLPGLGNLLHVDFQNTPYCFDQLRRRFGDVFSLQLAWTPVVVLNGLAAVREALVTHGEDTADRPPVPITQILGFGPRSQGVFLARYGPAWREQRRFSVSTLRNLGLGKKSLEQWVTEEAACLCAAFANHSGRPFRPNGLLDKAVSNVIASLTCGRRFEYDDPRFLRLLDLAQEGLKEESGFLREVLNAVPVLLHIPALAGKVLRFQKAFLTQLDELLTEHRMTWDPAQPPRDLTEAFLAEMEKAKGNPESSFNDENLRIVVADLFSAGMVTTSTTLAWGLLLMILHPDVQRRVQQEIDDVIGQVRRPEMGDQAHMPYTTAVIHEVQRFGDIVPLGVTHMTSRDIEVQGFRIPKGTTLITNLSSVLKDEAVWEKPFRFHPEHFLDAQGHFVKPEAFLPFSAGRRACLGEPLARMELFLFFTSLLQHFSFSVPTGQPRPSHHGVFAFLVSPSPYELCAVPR
Chain of Cytochrome P450 3A4 (Homo sapiens) (P08684 whole entry, looked up): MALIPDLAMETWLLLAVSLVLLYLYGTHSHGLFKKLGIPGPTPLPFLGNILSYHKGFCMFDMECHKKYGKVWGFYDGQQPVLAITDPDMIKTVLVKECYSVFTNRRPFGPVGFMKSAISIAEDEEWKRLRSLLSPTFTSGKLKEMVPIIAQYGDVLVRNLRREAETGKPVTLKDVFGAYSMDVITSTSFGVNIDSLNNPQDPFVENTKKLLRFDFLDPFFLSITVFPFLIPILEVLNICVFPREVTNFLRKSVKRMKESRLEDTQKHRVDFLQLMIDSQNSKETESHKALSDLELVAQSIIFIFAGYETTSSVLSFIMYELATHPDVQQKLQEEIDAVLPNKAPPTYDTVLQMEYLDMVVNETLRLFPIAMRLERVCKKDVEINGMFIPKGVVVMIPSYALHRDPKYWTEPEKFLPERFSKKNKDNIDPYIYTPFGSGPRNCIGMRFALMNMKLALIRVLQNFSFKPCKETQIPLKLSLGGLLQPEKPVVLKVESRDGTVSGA

As to `CCC[C@@H]1C[C@@H](C(=O)N[C@@H]([C@H]2O[C@H](SC)[C@H](O)[C@@H](O)[C@H]2O)[C@@H](C)O)N(C)C1`, the Potency entry in assay [1], in [3], in assay [4], in [5], in [6] and in assay [8] was “inactive” throughout. For the same compound, the result in assay [2] and in [7] was inactive.
As to `Nc1nc(Cl)nc2c1ncn2[C@H]1C[C@H](O)[C@@H](CO)O1`, the Potency entry in assay [9], in assay [10], in assay [4] and in assay [6] was “inactive” in each case. Moreover, in assay [11], the Potency was 46.8 nM (active).
`CCOc1cc(CC(=O)N[C@@H](CC(C)C)c2ccccc2N2CCCCC2)ccc1C(=O)O`: the Potency entry in [9], in assay [4], in assay [6], in assay [8] and in assay [11] was “inactive” throughout.
As to `CC(C)(S)[C@@H](N)C(=O)O`, in [9], the activity change, negative = inhibition was -26.4% [at 5.1 µM]. For the same compound, the outcome in [11] is “inactive [at 4.96 µM]”.
Consider `CCCCCCCCOc1ccccc1C(=O)Nc1ccc(C(=O)OCC[N+](C)(CC)CC)cc1`, for which the Potency entry in [1], in assay [3], in assay [10] and in [4] was “inactive” each time. The compound was called inactive in assay [2]. The Potency was 17.4 µM (active) in [6], 1.55 µM (active) in assay [8] and 47.8 µM (active) in assay [12].
In the case of `CCC1=C(C)CN(C(=O)NCCc2ccc(S(=O)(=O)NC(=O)NC3CCC(C)CC3)cc2)C1=O` (stereo not given), the Potency entry in assay [9], in [3], in assay [4], in assay [6] and in assay [11] was “inactive” throughout.
Turning to `Clc1ccc(C(Cn2ccnc2)OCc2ccc(Sc3ccccc3)cc2)c(Cl)c1` (stereo not given), the Potency result in assay [1], in assay [3], in assay [10], in [4] and in assay [5] was “inactive” throughout. For the same compound, in assay [2], the result was inactive. For the same compound, the Potency is 0.155 µM (active) in [6], 2.75 µM (active) in assay [8] and 18600 nM (active) in [11].
Turning to `Nc1cccc2c1CN(C1CCC(=O)NC1=O)C2=O` (stereo not given), the Potency result in assay [1], in assay [3], in [10], in assay [4], in [5] and in assay [11] was “inactive” throughout. Besides, in assay [2], the result was inactive.
Regarding `O=P(O)(O)C(O)(Cn1ccnc1)P(=O)(O)O`, in [9], the activity change, negative = inhibition was 2.74% [at 5.1 µM]. The Potency result in assay [4] was “inactive”. Further, the activity change, negative = viability loss in [11] was 6% [at 4.96 µM].
As to `CC[C@]1(O)C[C@H]2CN(CCc3c([nH]c4ccccc34)[C@@](C(=O)OC)(c3cc4c(cc3OC)N(C=O)[C@H]3[C@@](O)(C(=O)OC)[C@H](OC(C)=O)[C@]5(CC)C=CCN6CC[C@]43[C@@H]65)C2)C1`, the Potency entry in assay [1], in [10], in assay [4], in assay [5] and in assay [8] was “inactive” throughout. Further, in assay [2], the call was inactive. Also, the Potency in [3] is 0.1 µM (active); in [11], 7.5 nM (active) and 59 nM (active).
Consider `CN(C)[C@@H](CCOc1cccc2ccccc12)c1ccccc1`, for which the Potency entry in [1], in assay [3], in assay [10] and in assay [4] was “inactive” each time. In addition, the compound was called inactive in [2]. In addition, the Potency in assay [6] was 347 nM (active) and 849 nM (active); in [8] it was 15.5 µM (active) and 21.3 µM (active).
For the compound `COC(=O)C1=C(C)NC(C)=C(C(=O)OCCCN2CCC(c3ccccc3)(c3ccccc3)CC2)C1c1cccc([N+](=O)[O-])c1` (stereo not given), the Potency entry in assay [1], in [3], in [10] and in assay [4] was “inactive” each time. Besides, the outcome in assay [2] was inactive. For the same compound, the Potency in assay [13] is 39.8 µM (active); in assay [14] it was 28.2 µM (active); in assay [11], 7.42 µM (active) and 7.5 µM (active).
Take `C[C@@H](c1ncncc1F)[C@](O)(Cn1cncn1)c1ccc(F)cc1F`: the Potency entry in assay [9], in assay [10], in assay [4], in assay [6] and in assay [16] was “inactive” each time. The result in [15] was inactive.
In the case of `CCOC(=O)C1=C[C@@H](OC(CC)CC)[C@H](NC(C)=O)[C@@H](N)C1`, the Potency entry in assay [9], in assay [4] and in assay [11] was “inactive” each time.
As for `N=C(N=C(N)N)N1CCOCC1`, the Potency result in [1], in assay [3], in [4], in assay [5], in assay [6] and in assay [8] was “inactive” throughout. Besides, the Potency entry in assay [11] was “inactive”. In addition, in [2], the compound was classed as inactive.
For the compound `CCCCc1ccc2nc(NC(=O)OC)[nH]c2c1`, the Potency entry in assay [1], in assay [3], in assay [10], in assay [4], in assay [5] and in [8] was “inactive” throughout. Also, the result in assay [2] was inactive. Also, the Potency in [11] was 53.1 nM (active) and 166 nM (active).
